High-throughput results from PubChem.
The list is not random: actives were taken first. Their share in the collection is about 2.9%.
a7 integrin act = qHTS for Activators of Integrin-Mediated Alleviation for Muscular Dystrophy; Potency, µM (doses to about 38.3 µM), most hits filed as activators; AID 624291, 2012; actives 0.064% (n = 350,000); alpha7betagal myoblasts, beta-gal FDG fluorescence, 48 h; active means well fitted activation curve with a large enough effect; inconclusive means small, poorly fitted or top-dose-only effect; inactive means no such curve, though single readings can be large or run the other way; further: nearly all actives have a fitted effect of over 60% in size
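Alpha7betagal+/- myoblasts (passage 13) were plated 16-24 hr, then exposed to compounds (1:260 dilution of DMSO stock) for 48 hours at 37C. After MPER lysis, β-galactosidase reporter activity was read as FDG fluorescence (ex 480/em 540) after 30 minutes.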
D3 ag = qHTS of D3 Dopamine Receptor Agonist: qHTS; D(3) dopamine receptor (Homo sapiens), P35462; D3R DiscoveRx beta-arrestin cells, luminescence, 90 min; max activation, %; actives 0.58% (n = 410,000); in the data active means max activation above about 30%
Target sequence (P35462 whole entry, looked up): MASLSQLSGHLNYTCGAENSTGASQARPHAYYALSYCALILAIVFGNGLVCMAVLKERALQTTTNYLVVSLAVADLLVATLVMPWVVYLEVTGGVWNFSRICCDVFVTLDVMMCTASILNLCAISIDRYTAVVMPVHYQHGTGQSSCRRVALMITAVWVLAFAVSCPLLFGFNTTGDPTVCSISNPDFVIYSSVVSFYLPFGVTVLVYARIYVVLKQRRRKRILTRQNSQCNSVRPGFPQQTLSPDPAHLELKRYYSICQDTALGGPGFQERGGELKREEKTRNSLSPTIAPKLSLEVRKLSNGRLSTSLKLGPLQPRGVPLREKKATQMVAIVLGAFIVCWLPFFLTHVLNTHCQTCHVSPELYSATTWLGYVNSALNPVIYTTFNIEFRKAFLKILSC
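Agonist-mode cell screen: cells plated at 1500/well and incubated overnight at 37 °C, then exposed to library compounds for 90 min at 37 °C. Detection reagent was added for 30–60 min at room temperature, and luminescence was read.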
DRD3 antagonist = qHTS of D3 Dopamine Receptor Antagonist: qHTS | D(3) dopamine receptor (Homo sapiens), P35462 | D3R cells, DiscoveRx beta-arrestin luminescence, antagonist mode; hits give low values | actives 2.5% (n = 360,000) | max response, negative = inhibition, %; in the data active means max response below about -50%; inconclusive means no clear call, values can overlap the other calls
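Cells expressing the human receptor were seeded at 1500 cells/well, incubated overnight at 37 degrees C in 5% CO2, then exposed to library compounds with dopamine controls for 90 minutes at 37 degrees C before luminescent detection.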
Large screens that a line does not name were inactive; ! = a repeat was not active.

O=C(C1CC1c1ccccc1)N1CCN(c2cccc(Cl)c2)CC1 (stereo unspecified)	none
Cc1sc2ncn(CC(=O)N3CCN(c4cccc(Cl)c4)CC3)c(=O)c2c1S(=O)(=O)N1CCC(C)CC1	none (no result: a7 integrin act, DRD3 antagonist)
Cc1oc2cc3oc(=O)c(CC(=O)NCCC(=O)O)c(C)c3cc2c1C	none
COC(=O)c1ccc(C(c2c(N)n(Cc3ccccc3)c(=O)n(C)c2=O)N2CCOCC2)cc1 (stereo unspecified)	none
O=C(CCN1CCCCCC1)Nc1cccc(Cl)c1	DRD3 antagonist -142.8
O=C(O)Cn1c(SCc2cccc3ccccc23)nc2ccccc21	DRD3 antagonist inconclusive
O=C(CN1CCOc2ccccc21)NCc1ccc(F)cc1	none
COc1ccc2[nH]c(=O)c(CN(Cc3ccco3)C(=O)c3ccccc3)cc2c1	DRD3 antagonist -88
O=C(O)/C=C/C(=O)N1CCN(c2ccccc2F)CC1	DRD3 antagonist -70
Cc1ccc(S(=O)(=O)N(C)c2ccc(C(=O)NCC(c3cccs3)N3CCOCC3)cc2)cc1 (stereo unspecified)	DRD3 antagonist inconclusive
COc1ccc(Cc2nnc(NC(=O)C3CC(=O)N(c4ccccc4C)C3)s2)cc1OC (stereo unspecified)	DRD3 antagonist -64.4
C/C(=N\NC(=O)COc1ccc([N+](=O)[O-])cc1)c1ccco1	none
CCCNC(=O)c1[nH]c(C)c(C(C)=O)c1C	none
Cc1cccc(Nc2nc(-c3cccs3)cs2)n1	none
COc1ccc(C(NC(C)=O)c2cc(Cl)c3cccnc3c2O)cc1OC (stereo unspecified)	none
CCC(C(=O)NCc1ccccc1)n1nc(C)c2sc3ccccc3c2c1=O (stereo unspecified)	none (no result: a7 integrin act, DRD3 antagonist)
COc1ccc(-c2csc(NC(=O)c3cccc(S(=O)(=O)N4CCN(C)CC4)c3)n2)cc1	DRD3 antagonist -51.3
CCOP(=O)(OCC)c1nc(-c2ccc(Br)cc2)oc1N1CCCCC1	none
Cc1ccc2oc(=O)c3cnn(CC(=O)Nc4ccc(Br)cc4C)c3c2c1	none (no result: a7 integrin act, DRD3 antagonist)
O=C(COc1ccc(Cl)cc1Cl)Nc1ccc(CN2CCOCC2)cc1	none
O=S(=O)(N/N=C\c1ccc(-c2ccccc2Cl)o1)c1ccccc1	DRD3 antagonist -52
Cc1ccc(S(=O)(=O)N2CCOCC2)cc1NC(=O)CNCc1cccnc1	D3 ag 80.4
O=C(N/N=C/c1cccc(OC(=O)c2cccc(Br)c2)c1)c1ccncc1	none
O=[N+]([O-])c1cc(CN2CCCCCC2)ccc1O	DRD3 antagonist inconclusive
CCN1CCN(c2nc(-c3ccccc3)c3ccccc3n2)CC1	DRD3 antagonist -82.1
COc1ccc(Cl)cc1NC(=O)c1cc2nc(-c3ccc4c(c3)OCO4)cc(C(F)(F)F)n2n1	none (no result: a7 integrin act, DRD3 antagonist)
CCOC(=O)CN(c1ccccn1)S(=O)(=O)c1ccccc1	none
COc1ccc(-c2cc(C(=O)NC(C)C)no2)cc1	none
CCSc1nc(N2CCOCC2)c2c(c1C#N)CC(C)(C)N(C)C2	none
COc1ccccc1NC(=O)CSc1nnc(-c2ccc(C)cc2)o1	none
C[C@H]1[C@H](c2ccccc2)C[C@@H](C(=O)O)C1(C)C	D3 ag 31.8
COc1cccc(NS(=O)(=O)c2ccc(S(=O)(=O)N3CCOCC3)cc2)c1	D3 ag 39.9
O=C(N/N=C/c1cccnc1)c1cc(-c2ccccc2OCc2ccccc2)n[nH]1	none
Cc1cc(=O)oc2cc(OCC(=O)NC3(C#N)CCCCC3)c(Cl)cc12	none
CCOC(=O)N=S(N)(=O)c1ccccc1 (stereo unspecified)	D3 ag 32
Cc1coc2c(C)c3oc(=O)c(CCC(=O)NCCCn4ccnc4)c(C)c3cc12	DRD3 antagonist -69.3
O=C(CN1C2CCCC1CC(NC(=O)C1CCCCC1)C2)Nc1ccccc1 (stereo unspecified)	none
COc1ccccc1CNc1ncnc2c1nc1n2CCCC1	none (no result: a7 integrin act, DRD3 antagonist)
CCN(CC)c1ccc2cc(-c3nc4ccccc4[nH]3)c(=O)oc2c1	none
CCCCOC(=O)C1C2C=C[C@]3(CN(CCCOC)C(=O)[C@H]13)O2 (stereo partly specified)	DRD3 antagonist -51
COC(=O)C/C(N)=C(\C#N)C(=O)OC	a7 integrin act inconclusive
O=C(O)c1cccc(N2C(=O)/C(=C/c3ccc(SCc4ccc(Cl)cc4)o3)SC2=S)c1	DRD3 antagonist -59
Cc1ccc(S(=O)(=O)NCCCCCCNS(=O)(=O)c2ccc(C)cc2)cc1	DRD3 antagonist inconclusive
O=[N+]([O-])c1ccc2c(c1)C(N1CCN(CCO)CC1)Cc1ccc(F)cc1S2 (stereo unspecified)	DRD3 antagonist -106 (no result: a7 integrin act)
Oc1c(C(Nc2cccc(C(F)(F)F)c2)c2ccncc2)ccc2cccnc12 (stereo unspecified)	DRD3 antagonist -54
CCC(Sc1nc2ccncc2[nH]1)C(=O)Nc1cc(Cl)ccc1C (stereo unspecified)	D3 ag 35!
CC(C)(C)OC(=O)CNC(=O)c1[nH]cnc1C(=O)NC1CCN(C(=O)OC(C)(C)C)CC1	none
CCc1ccc(Sc2cc(C(=O)NCCN3CCOCC3)c3ccccc3n2)cc1	a7 integrin act 11µM
Nc1ccc(C#Cc2ccc3oc4ccccc4c(=O)c3c2)cc1	a7 integrin act inconclusive, D3 ag 58.9
CCCCNCCOCCOc1ccc(Cl)cc1Br	DRD3 antagonist -87
O=C(NCCS(=O)(=O)NCc1ccccn1)c1ccccc1	none
CC(C)/C(=N\NS(=O)(=O)c1ccc(Br)cc1)c1cccs1	none
COc1cccc2c(SCC(=O)N/N=C/c3ccc(O)c(O)c3)cc(C)nc12	a7 integrin act inconclusive, D3 ag 31
Fc1ccccc1N1CCN(c2ncnc3c2nc2n3CCCCC2)CC1	none (no result: a7 integrin act, DRD3 antagonist)
COc1ccccc1OCCCN1CCC(C(O)(c2ccccc2)c2ccccc2)CC1	DRD3 antagonist -84.5 (no result: a7 integrin act)
CC(C)(C)c1cc(C(=S)N2CCN(CCO)CC2)cc(C(C)(C)C)c1O	none
O=C(O)c1cc2n(n1)C(C(F)(F)F)CC(C1CC1)N2 (stereo unspecified)	none
CCc1nc2ccc(C(=O)NCCCN3CCCC3=O)cn2c1N(CC)C(=O)NCCc1ccccc1	none (no result: a7 integrin act)
Cn1cccc1C(=O)Nc1nc(-c2ccccn2)cs1	DRD3 antagonist -56
COC(=O)C1CCN(C(=O)COC(=O)c2ccc(N3CCCC3=O)cc2)CC1	none
Cc1ccc(Oc2nc3c(c(=O)n(Cc4ccccc4)c(=O)n3C)n2C)cc1C	D3 ag 35 (no result: a7 integrin act, DRD3 antagonist)
O=C(CSC1=NCCN1)Nc1cccc([N+](=O)[O-])c1	DRD3 antagonist -64.5
COc1c(C)cc(C(O)c2ncc(-c3ccccc3F)[nH]2)cc1C (stereo unspecified)	none (no result: a7 integrin act)
O=C(c1cccc([N+](=O)[O-])c1)N1CCN(CCc2ccncc2)CC1	none (no result: a7 integrin act, DRD3 antagonist)
COC(=O)[C@H](Cc1ccccc1)NS(=O)(=O)N[C@@H](Cc1ccccc1)C(=O)OC	none
O=C(Nc1ccc(Br)cc1)C1Cc2ccccc2O/C1=N\O (stereo unspecified)	none
c1ccc(N2CCN(c3ncnc4c3oc3ccccc34)CC2)cc1	D3 ag 36
COc1ccc(C(=O)NC(=S)NNC(=O)c2ccccc2O)cc1	a7 integrin act inconclusive, D3 ag 37.7
CCCCNc1c(-c2cccc(SC(C)CC)c2)nc2ccc(Cl)cn12 (stereo unspecified)	none
CCC(C)Sc1cccc(-c2nc3ccc(C)cn3c2NC2CCCCC2)c1 (stereo unspecified)	D3 ag 53!
CCCN(CC(=O)Nc1ccc(Cl)cc1Cl)C(=O)CC(NC(C)=O)c1ccccc1 (stereo unspecified)	DRD3 antagonist inconclusive
Cc1cccc(C)c1N1CCN(C(c2cc3ccccc3o2)c2nnnn2C(C)(C)C)CC1 (stereo unspecified)	none (no result: a7 integrin act)
c1ccc(N2CCN(Cc3nc4ccccc4[nH]3)CC2)nc1	none
